Assay results as given in PubChem BioAssay (EPA / NIEHS).
Inconclusive results are not listed. Active and inactive are the calls of the source. The calls were made as follows, unless noted: active = hit-call score of the fitted dose curve at least 0.9, where 1 is the maximum; inconclusive = response in the unintended direction; inactive = score below 0.9.

Tests used:
[1] = STM_H9_CystineISnorm_perc: Stemina devTOX quickPredict H9 human embryonic stem cell (hESC)-based Assay for Cystine (CYSS) Metabolite Biomarker, Normalized (AID 2283713; active = hit-call score of the fitted dose curve at least 0.9, where 1 is the maximum; inactive = score below 0.9)
How it was run: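 Secreted cystine was measured by UPLC-HRMS in H9 hESC medium after 72h compound exposure with 24-hourly replenishment. Values are standard-normalized areas relative to 0.1% DMSO.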

[2] = STM_H9_OrnCyssISnorm_ratio: Stemina devTOX quickPredict H9 human embryonic stem cell (hESC)-based Assay for Ornithine (ORN):Cystine (CYSS) Ratio (AID 2283714)
How it was run: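 Undifferentiated H9 hESCs exposed 72 h, media and compound replaced every 24 h; final 24-h conditioned media deproteinized and analysed by UPLC-HRMS against C13 spike-ins. Value is the internal-standard-normalized ORN/CYSS ratio versus 0.1% DMSO.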

[3] = CEETOX_H295R_MTT_cell_viability: Viability Assessment in the CeeTox HT-H295R MTT Assay (AID 2283718; active = hit-call score of the fitted dose curve at least 0.9, where 1 is the maximum; inactive = score below 0.9;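 as to AC50: curve fitted both ways so AC50 may mark viability loss or gain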)
How it was run: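 Human H295R adrenal cells, prestimulated 48 h with 10 uM forskolin, were exposed 48 h to chemicals in 0.1% DMSO. Viability was measured in the same wells by MTT (0.5 mg/ml, 4 h, 37 C), absorbance 570/650 nm, as percent of controls.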

[4] = Tanguay_ZF_120hpf_ActivityScore_legacy: (Legacy) Oregon State University Tanguay Lab 120 Hour Post-fertilization zebrafish Assay Score for Activity (AID 2283742);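 as to AC50: dechorionated Tropical 5D wild-type zebrafish embryos held singly per well; static exposure from 6 hpf until 120 hpf at 28 °C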
How it was run: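 Dechorionated Tropical 5D embryos, one per well from 6 hpf, statically exposed to 120 hpf at 28 °C in 0.64% DMSO. Mortality and malformations scored binary by brightfield microscopy; activity score combines 18 endpoints, fitted positively versus DMSO.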

[5] = ArunA_CellTiter_hNC: Viability Assessment in the ArunA Biomedical's Oris Neural Crest (hNC) Cell Migration Assay (AID 2283752)
Procedure: (§1) ArunA_CellTiter_hNC is a cell-based, single-readout assay that uses human H9-derived embryonic neural crest stem cells (hNC). Measurements were taken 72 hours after chemical dosing in a 96-well plate.ArunA_CellTiter_hNC is an assay component measured from the ArunA_CellTiter_hNC assay. It is designed to make measurements of viability, a form of viability reporter, as detected with fluorescence intensity signals by HCS Fluorescent Imaging technology. Data from the assay component ArunA_CellTiter_hNC was analyzed at the endpoint, ArunA_CellTiter_hNC, in the positive analysis fitting direction relative to DMSO as the negative control and baseline of activity. Using a type of viability reporter, loss-of-signal activity can be used to understand viability. To generalize the intended target to other relatable targets, this assay endpoint is annotated to the cell cycle intended target family, where the subfamily is cytotoxicity.
To assess the hNP and hNC migration and cell titer endpoints, 60,000 cells per well were plated onto Matrigel in basal growth medium with LIF and bFGF in a 96-well plate format. Plates were incubated for 16 h at 37C followed by a 72 h exposure to chemical in the test medium. For the migration endpoints, cells were seeded and incubated in presence of 'seeding stoppers' to prevent cell migration and growth into the detection zone. At the beginning of chemical exposure, stoppers were removed, and growth medium was replaced with test medium. In the case of the stopper control wells, stoppers remained in place following replacement of growth medium with test medium. Following 72 -h exposure to the test medium, cells were stained at 37C for 30-60 min with calcein-AM. Cell viability in the detection zone was quantitated using a Flexstation3 microplate reader (ex494 nm/em 517 nm). Corresponding cell titer endpoints were assessed for the hNP and hNC cells using the Promega CellTiter Aqueous One Solution Cell Proliferation Assay (Cat no. G3581; CellTiter 96). Finally, to gain insight into the mechanisms by which cells migrate into the detection zone, Ki-67 expression was quantified for 10 additional chemicals in the hNP and hNC systems. Additionally, cytochalasin D was used as a positive control to inhibit cell migration. Supplementing the AB2 Basal Medium: 1. Decontaminate the external surfaces of all supplement vials and the medium bottle with ethanol or isopropanol. 2. Aseptically open each supplement vial and add the amount indicated below to the basal medium with a pipette. To make 100 ml of complete medium: AB2 Neural Medium 96 mL, ANS Supplement 2 mL, bFGF (50 ug/mL) 40 uL, LIF (10 ug/mL) 100 uL, L-Glutamine (200 mM) 1 mL, Penicillin (5,000 U/mL)/ Streptomycin (5,000 ug/mL) 1 mL. 3. Supplemented medium should be stored at 2-8C, protected from light. The complete medium should be given a 2 week expiration date. Dispense the complete medium into aliquots to avoid repeated heating prior to each use.Plate Coating Protocol for hNP1 Neural Progenitor Expansion: To coat dishes perform the following steps: 1. Thaw BD Matrigel at 2-8C overnight. Matrix will gel rapidly at 22C to 35C. Keep Matrigel on ice and use pre-cooled pipettes, plates and tubes when preparing. Gelled Matrigel may be re-liquified if placed at 2-8C on ice for 24 to 48 hours. 2. Handle using aseptic technique in a laminar flow hood. 3. Once BD Matrigel Matrix is thawed, swirl vial to be sure that material is evenly dispersed. 4. Place thawed vial of BD Matrigel Matrix in sterile area, decontaminate the external surfaces with ethanol or isopropanol and air dry. BD Matrigel Matrix may be gently pipetted using a pre-cooled pipette to ensure homogeneity. 5. Dilute Matrigel 1:200 with cooled Dulbecco's Modified Eagle's Medium. Keep on ice. 6. Add 2 mL diluted Matrigel to a 35-mm dish. Swirl to ensure the entire surface of the 35-mm dish is covered with the Matrigel solution. 7. Place dishes at 2-8C for 1-3 hours. 8. Rinse thoroughly with PBS. 9. Remove PBS and use immediately. […]

[6] = ArunA_CellTiter_hNP: Viability Assessment in the ArunA Biomedical's Oris Neural Crest (hNC) Cell Migration Assay (AID 2283753)
Procedure: as §1, with “ArunA_CellTiter_hNP” for “ArunA_CellTiter_hNC”, “neuroprogenitor” for “embryonic neural crest”, “(hNP1).Measurements” for “(hNC). Measurements”, “plate.ArunA_CellTiter_hNP” for “plate.ArunA_CellTiter_hNC”, “ArunA_CellTiter_hNP,” for “ArunA_CellTiter_hNC,”, “understand the” for “understand”
To assess the hNP and hNC migration and cell titer endpoints, 60,000 cells per well were plated onto Matrigel in basal growth medium with LIF and bFGF in a 96-well plate format. Plates were incubated for 16 h at 37C followed by a 72 h exposure to chemical in the test medium. For the migration endpoints, cells were seeded and incubated in presence of 'seeding stoppers' to prevent cell migration and growth into the detection zone. At the beginning of chemical exposure, stoppers were removed, and growth medium was replaced with test medium. In the case of the stopper control wells, stoppers remained in place following replacement of growth medium with test medium. Following 72 -h exposure to the test medium, cells were stained at 37C for 30-60 min with calcein-AM. Cell viability in the detection zone was quantitated using a Flexstation3 microplate reader (ex494 nm/em 517 nm). Corresponding cell titer endpoints were assessed for the hNP and hNC cells using the Promega CellTiter Aqueous One Solution Cell Proliferation Assay (Cat no. G3581; CellTiter 96). Finally, to gain insight into the mechanisms by which cells migrate into the detection zone, Ki-67 expression was quantified for 10 additional chemicals in the hNP and hNC systems. Additionally, cytochalasin D was used as a positive control to inhibit cell migration. Supplementing the AB2 Basal Medium: 1. Decontaminate the external surfaces of all supplement vials and the medium bottle with ethanol or isopropanol. 2. Aseptically open each supplement vial and add the amount indicated below to the basal medium with a pipette. To make 100 ml of complete medium: AB2 Neural Medium 96 mL, ANS Supplement 2 mL, bFGF (50 ug/mL) 40 uL, LIF (10 ug/mL) 100 uL, L-Glutamine (200 mM) 1 mL, Penicillin (5,000 U/mL)/ Streptomycin (5,000 ug/mL) 1 mL. 3. Supplemented medium should be stored at 2-8C, protected from light. […]

[7] = ArunA_Migration_hNP: ArunA Biomedical's Oris Neuroprogenitor (hNP) Cell Migration Assay (AID 2283754)
How it was run: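 Human H9-derived hNP1 neuroprogenitors on Matrigel with LIF/bFGF, plated around seeding stoppers for 16 h at 37C; stoppers removed at start of 72 h chemical exposure. Calcein-AM staining, fluorescence 494/517 nm in detection zone; loss-of-signal vs DMSO; cytochalasin D control.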

[8] = ArunA_Migration_hNC: ArunA Biomedical's Oris Neural Crest (hNC) Cell Migration Assay (AID 2283755)
How it was run: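 Human H9-derived neural crest stem cells, 60,000/well on Matrigel, 16 h at 37C, then 72 h chemical exposure after seeding-stopper removal. Migration into detection zone read as calcein-AM fluorescence (ex494/em517), relative to DMSO.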

[9] = ArunA_NOG_NucleusCount: ArunA Biomedical's Neurite Outgrowth (NOG) Assay for Nucleus Count (AID 2283756)
How it was run: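 Human H9-derived differentiated neurons were exposed for 48 h right after seeding. Hoechst-stained nuclei gated by size and intensity were counted by automated high-content imaging as viable neurons. Loss of signal vs DMSO.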

Compound: COc1ccc(S(=O)(=O)N2C(=O)[C@@](c3ccccc3OC)(N3C[C@H](O)C[C@H]3C(=O)N(C)C)c3cc(Cl)ccc32)c(OC)c1
- outcome [1]: inactive
- outcome [2]: inactive
- AC50 [3]: 3.43 µM (active)
- outcome [4]: inactive

Compound: CC=Cc1ccc(O)c(OC)c1
- outcome [3]: inactive
- outcome [4]: inactive

Compound: COCCOCCOC
- outcome [1]: inactive
- outcome [2]: inactive
- outcome [4]: inactive

Compound: O=C(OCCCCCOC(=O)c1ccccc1)c1ccccc1
- outcome [3]: inactive
- outcome [4]: inactive

Compound: CCCCC(CC)COC(=O)CC(C(=O)OCC(CC)CCCC)S(=O)(=O)O (configuration not stated)
- outcome [1]: inactive
- outcome [2]: inactive
- outcome [4]: inactive
- outcome [5]: inactive
- AC50 [6]: 7.54 µM (active)
- AC50 [7]: 77.9 µM (active)
- AC50 [8]: 28.7 µM (active)
- outcome [9]: inactive

Compound: CC1(C)CC(N=C=O)CC(C)(CN=C=O)C1 (configuration not stated)
- AC50 [3]: 22.3 µM (active)
- outcome [4]: inactive

Compound: COC(=O)c1ccc(O)cc1
- outcome [1]: inactive
- outcome [2]: inactive
- outcome [3]: inactive
- outcome [4]: inactive
- outcome [5]: inactive
- outcome [7]: inactive
- outcome [8]: inactive
- AC50 [9]: 13.7 µM (active)

Compound: CC1=C(/C=C/C(C)=C/C=C/C(C)=C/CO)C(C)(C)CCC1
- outcome [1]: inactive
- outcome [4]: inactive

Compound: CCCCc1ccc2c(n1)[C@@H](c1ccc(OC)cc1C[C@H](C)C(=O)O)[C@H](C(=O)O)[C@H]2c1ccc2c(c1)OCO2
- outcome [1]: inactive
- outcome [4]: inactive
- outcome [5]: inactive
- outcome [6]: inactive
- outcome [7]: inactive
- outcome [8]: inactive
- outcome [9]: inactive

Compound: Cc1c(C(=O)O)c(O)cc2c1C(=O)c1c(O)c([C@@H]3O[C@H](CO)[C@@H](O)[C@H](O)[C@H]3O)c(O)c(O)c1C2=O
- outcome [1]: inactive
- outcome [2]: inactive
- outcome [3]: inactive
- outcome [4]: inactive

Compound: Oc1ccc2c(c1)OC[C@@H](N1CCC(O)(c3ccc(F)cc3)CC1)[C@H]2O
- outcome [3]: inactive
- outcome [4]: inactive

Compound: CC(C)(C)c1cc(O)c(C(C)(C)C)cc1O
- AC50 [4]: 40.5 µM (active)

Compound: Nc1ccc2c(c1)C(=O)c1ccccc1C2=O
- outcome [3]: inactive
- outcome [4]: inactive

Compound: C=CCc1ccc(O)c(OC)c1
- outcome [3]: inactive
- outcome [4]: inactive

Compound: COc1cc(S(=O)(=O)O)c(C)cc1N=Nc1c(O)ccc2cc(S(=O)(=O)O)ccc12
- outcome [4]: inactive

Compound: Cc1ccc(C)c(C)c1
- outcome [4]: inactive

Compound: CC(=O)OC/C=C(\C)CCC=C(C)C
- outcome [4]: inactive

Compound: CC1(C)NC(=O)NC1=O
- outcome [4]: inactive

Compound: CC(C)c1ccc(C(=O)N=C(N)N)cc1S(C)(=O)=O
- outcome [4]: inactive

Compound: Cc1cccc([N+](=O)[O-])c1C
- outcome [4]: inactive

Compound: Cc1ccc2ncccc2c1
- outcome [4]: inactive

Compound: COc1cc(-c2nc(NC(=O)c3cc4cc(C)cc(C)c4n3CC(=O)O)sc2CCC2CCCCC2)c(OC)cc1Cl
- outcome [4]: inactive

Compound: NS(=O)(=O)c1cc2c(cc1Cl)NCNS2(=O)=O
- outcome [4]: inactive

Compound: O=C(N[C@@H](Cc1ccccc1)[C@@H](O)C(=O)N1C[C@@H](O)[C@@H](O)C1)c1cc2cc(Cl)ccc2[nH]1
- outcome [4]: inactive

Compound: COc1cc(C=O)ccc1O
- AC50 [4]: 69.8 µM (active)

Compound: c1cc(-c2ccncc2)ccn1
- outcome [3]: inactive
- outcome [4]: inactive

Compound: CCc1c(C(=O)NN2CCCCC2)nn(-c2ccc(Cl)cc2Cl)c1-c1ccc(Br)cc1
- AC50 [4]: 39.9 µM (active)

Compound: Cc1nc(C)nc(N2C[C@@H](C)N(c3ccnc([C@@H](C)O)n3)[C@@H](C)C2)n1
- outcome [3]: inactive
- outcome [4]: inactive

Compound: CCCCCCCCCCCCCCCC
- outcome [4]: inactive

Compound: FC(F)(F)C(F)(F)C(F)(F)C(F)(F)C(F)(F)C(F)(F)CCI
- outcome [4]: inactive

Compound: COCCOC[C@H](CC1(C(=O)NC2CCC(C(=O)O)CC2)CCCC1)C(=O)Oc1ccc2c(c1)CCC2 (some centres not stated)
- outcome [4]: inactive

Compound: COc1ccc(C)cc1N
- outcome [3]: inactive
- outcome [4]: inactive

Compound: CCCCCCOCCO
- outcome [4]: inactive

Compound: CCCCN(CCCC)CCCC
- outcome [4]: inactive

Compound: O=C(O)CCCCC(=O)O
- outcome [4]: inactive

Compound: CNC(=O)[C@H]1O[C@@H](n2cnc3c(NCc4cc(Cl)ccc4OCc4cc(C)no4)ncnc32)[C@H](O)[C@@H]1N
- outcome [4]: inactive

Compound: CCOC(=O)C(C)(C)Oc1ccc(Cl)cc1
- AC50 [4]: 37.7 µM (active)

Compound: Nc1ccc(S(=O)(=O)c2ccc(N)cc2)cc1
- outcome [4]: inactive

Compound: C[Si]1(C)O[Si](C)(C)O[Si](C)(C)O[Si](C)(C)O1
- outcome [4]: inactive
